The values below come from PubChem BioAssay AID686979 (National Center for Advancing Translational Sciences (NCATS), 2013).

Each structure is given as a SMILES string. In all, about 420,000 compounds went through this assay and about 50,000 (12%) were called active. Not shown: some 26% with an inconclusive outcome. The sample as a whole holds a higher share of actives than the screen did. Unmarked numbers belong to inactive results. The call rests on the fitted dose curve; in most records, active means well fitted inhibition curve with a large enough effect; inconclusive means small, poorly fitted or top-dose-only effect; inactive means flat fitted curve, though single readings scatter.
On the % scale 0 is the no-effect control and ±100 the full control effect; potency means the concentration at half of the fitted maximal effect.

This assay in a line: qHTS for Inhibitors of human tyrosyl-DNA phosphodiesterase 1 (TDP1): qHTS in cells in presence of CPT. Further: nearly all actives have a fitted effect of over 55% in size. Conditions: chicken DT40 Tdp1-/-;hTDP1 cells + 20 nM CPT, ATP luminescence, 48 h; series mostly up to 46.2 µM; activity change, negative = growth inhibition: at the top concentration. An outline of the steps: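 Cell growth measured by CellTiter-Glo luminescence after a minimum 48 h, 37 C compound exposure with 20 nM CPT in Tdp1-knockout DT40 cells stably expressing hTDP1, seeded 400/well; qHTS titration format.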
For the compound `O=C(NCc1ccncc1)c1ccc(NS(=O)(=O)c2cccc([N+](=O)[O-])c2)cc1`, the “activity change, negative = growth inhibition” value is -13%.

With `COc1ccc(Cn2ccn(Cc3cccc(OC)c3)c(=O)c2=O)cc1`, the “activity change, negative = growth inhibition” value was -27%.

For the compound `Cc1cccc(-n2c(C)cc(/C=N\NC(=O)c3cccs3)c2C)c1`, the Potency was 18.4 µM (active).

As for `CCOC(=O)C1CCCN(C(=O)c2ccc(C)c(F)c2)CC1` (centres undefined), the “activity change, negative = growth inhibition” value is 0.95%.

`CN(c1ccccc1)S(=O)(=O)c1cccc(C(=O)NNC(=O)c2ccncc2)c1`: the “activity change, negative = growth inhibition” value was -10.2%.

For `CSc1ncc(C(=O)NCCCc2ccccc2)c(C)n1`, the “activity change, negative = growth inhibition” value is -28.1%.

Take `COc1ccc(OC)c(Cc2cnc3nc(N)nc(N)c3c2C)c1`: the Potency is 0.259 µM (active).

`COc1ccccc1C(=O)NC(=O)COC(=O)c1ccco1`: the “activity change, negative = growth inhibition” value was 17.6%.

As for `N#Cc1c(-c2ccc(F)cc2)cc(C2CC2)nc1SCC(=O)c1cccs1`, the “activity change, negative = growth inhibition” value is -0.343%.

Regarding `COCC(C)NC(=O)CSc1nc2nn(-c3ccccc3)c(=O)c-2c2n1CCCCC2` (centres undefined), the “activity change, negative = growth inhibition” value is 2.87%.

Take `COCCNc1nc(-c2ccccc2)nc2c1oc1ccccc12`: the “activity change, negative = growth inhibition” value was 3.02%.

As for `COc1ccc(CSc2nnnn2-c2ccc(O)cc2)cc1F`, the “activity change, negative = growth inhibition” value is -50.4%.

For the compound `COc1cccc(OCC(=O)NNC(=O)c2cnccn2)c1`, the “activity change, negative = growth inhibition” value is -1.97%.

Consider `Cc1nccn1-c1ccc(NC(=O)[C@H]2O[C@@H](n3ccc(=O)[nH]c3=O)[C@H](O)[C@@H]2O)cc1`, for which the “activity change, negative = growth inhibition” value is -11.3%.

Turning to `CCOC(=O)c1c(NC(=O)COc2cc(C)ccc2C(C)C)sc(C)c1C`, the “activity change, negative = growth inhibition” value was -14.5%.

As for `CCOc1ccc(CCNC(=O)CN(c2ccc(C)cc2)S(=O)(=O)N(C)C)cc1OCC`, the “activity change, negative = growth inhibition” value was -28.9%.

With `CN(Cc1ccccc1)c1ccc(-c2nc(-c3ccccc3)no2)cc1[N+](=O)[O-]`, the “activity change, negative = growth inhibition” value is -15.3%.

As for `NNC(=O)c1ccc(Cl)cc1Cl`, the “activity change, negative = growth inhibition” value is 2.28%.

Take `CC(=O)c1c(OCC(=O)N(C)C2CCCCC2)ccc2c(C)cc(=O)oc12`: the “activity change, negative = growth inhibition” value was -19.3%.

Take `COc1cccc(-n2cc3c(c2-c2ccccc2)c(=O)n(C)c(=O)n3C)c1`: the Potency is 23.1 µM (active).

For the compound `Cc1cc(C(=O)N/N=C/c2ccccc2[N+](=O)[O-])c(C)o1`, the “activity change, negative = growth inhibition” value was -1.02%.

As for `CCCCN(CCCC)CCNC(=O)CN1C(=O)COc2ccc(S(=O)(=O)N3CCOCC3)cc21`, the “activity change, negative = growth inhibition” value was -27.9%.

For the compound `CCN(CC(=O)NCc1ccc(Cl)cc1)C(=O)c1c(C)noc1C`, the “activity change, negative = growth inhibition” value is -1.41%.

As for `CCN1C(=O)[C@H]2[C@@H](c3ccc(C(F)(F)F)cc3)N[C@]3(CCCN(Cc4ccc(Br)cc4)C3=O)[C@H]2C1=O`, the Potency was 13 µM (active).

In the case of `Cc1nc(Nc2ccccc2F)c2nnn(Cc3ccccc3Cl)c2n1`, the “activity change, negative = growth inhibition” value is -15.9%.

As to `CC1CCCC(C)N1C(=O)CSc1nnnn1C1CCCC1` (centres undefined), the “activity change, negative = growth inhibition” value is -3.92%.

Take `COc1ccc(CNC(=O)CCN2C(=O)c3ccccc3C2=O)cc1`: the “activity change, negative = growth inhibition” value is -3.64%.

For the compound `Cc1nc2ccccc2nc1N/N=C/c1ccc(O)cc1O`, the Potency is 4.61 µM (active).

For the compound `CCN=c1sc(C(=O)Nc2ccccc2)c(C)n1CC`, the “activity change, negative = growth inhibition” value was 2.49%.

Take `C#CCCOC(=O)N1C2=NC(C(=O)OC)=C(C(=O)OC)[C@@H]3N(C)c4ccc(OC)cc4[C@]23C[C@H]1C(=O)OC`: the “activity change, negative = growth inhibition” value is -29.4%.

Consider `CC(=O)N1CCN(CC(=O)Nc2ccc(SC(F)F)cc2)CC1`, for which the “activity change, negative = growth inhibition” value is -15.2%.

Regarding `O=C1N(c2ccc(Cl)cc2)C(c2ccc(Cl)cc2)N2CCCN12` (centres undefined), the “activity change, negative = growth inhibition” value was 8.43%.

On to `CCOC(=O)C1CCCN(C(=O)CSc2nnc3nc(C)cc(C)n23)C1` (centres undefined), for which the Potency is 25.9 µM (active).

For `Cc1nn(-c2ccccn2)c2c1C(c1ccncc1)C1=C(CC(C)(C)CC1=O)N2` (centres undefined), the Potency is 29.1 µM (active).

Take `CCOC(=O)c1ccc(CS(=O)c2ccc(Cl)cc2)o1` (centres undefined): the “activity change, negative = growth inhibition” value was -18.3%.

On to `CCOc1cc(NC(=O)c2ccco2)c(OCC)cc1NC(=O)COc1ccccc1`, for which the Potency is 4.11 µM (active).

With `CC12CCC(C(=O)N3CCN(c4ncccn4)CC3)(c3nc4ccccc4nc31)C2(C)C` (centres undefined), the “activity change, negative = growth inhibition” value was -11.1%.

Take `COc1ccc(-c2nc(CS(=O)CC(=O)N3CCc4ccccc4C3)c(C)o2)cc1` (centres undefined): the Potency was 16.4 µM (active).

For the compound `Cc1ccc(NC(=O)CSCC(=O)Nc2sccc2C#N)cc1`, the “activity change, negative = growth inhibition” value was 2.86%.

Take `Cc1[nH]c2ccccc2c1/C=N\NC(=O)Cn1nnc(-c2ccccc2)n1`: the “activity change, negative = growth inhibition” value is -15.7%.

As for `CC(C)(C)c1ccc(C(=O)NCC(c2ccco2)S(=O)(=O)c2ccc(F)cc2)cc1` (centres undefined), the Potency is 20.6 µM (active).

Regarding `CC(C)Oc1ccc(CCC(=O)NNC(=S)NCc2ccccc2)cc1`, the “activity change, negative = growth inhibition” value is 4.02%.

On to `COc1ccccc1CN1CCN(Cc2cc(OC)c(OC)cc2OC)CC1`, for which the “activity change, negative = growth inhibition” value was -3.91%.

Consider `COC(=O)c1ccc(NCC(=O)c2ccccc2)cc1`, for which the “activity change, negative = growth inhibition” value is -1.26%.

With `COc1ccc(C(=O)Nc2ccc(C(=O)NCC3CCCO3)cc2)c(OC)c1OC` (centres undefined), the “activity change, negative = growth inhibition” value is 0.208%.

Take `COc1cc2ccccc2cc1C(=O)Nc1ccccc1C`: the “activity change, negative = growth inhibition” value is -16.1%.

Regarding `COc1ccc(/C(C)=N\NC(=O)c2ccc(-c3ccccc3)cc2)c(F)c1`, the “activity change, negative = growth inhibition” value is 1.06%.

With `Cn1c(SCC(=O)N2CCCC2)nnc1-c1ccc2c(c1)OCO2`, the “activity change, negative = growth inhibition” value is 0.427%.

With `CCS(=O)(=O)C1=NSC2=NC(=O)/C(=C\c3ccc(OS(=O)(=O)c4ccccc4)cc3)C(=N)N21`, the “activity change, negative = growth inhibition” value is -10.9%.
